{"source": "PubChem BioAssay AID485270", "about": "(The Scripps Research Institute Molecular Screening Center, 2010)", "note": "In all, about 330,000 compounds went through this assay and about 5,800 (1.8%) were called active. Shown is part of a subset that was picked to be rich in actives. Values without a mark were called inactive. Cut-off read from the data, not from the text of the source: active = inhibition mostly above about 38% (no sharp cut-off); inactive = mostly below about 40%."}
{"target": "Orexin/Hypocretin receptor type 1 (Homo sapiens) (UniProt O43613)", "sequence (O43613 whole entry, looked up)": "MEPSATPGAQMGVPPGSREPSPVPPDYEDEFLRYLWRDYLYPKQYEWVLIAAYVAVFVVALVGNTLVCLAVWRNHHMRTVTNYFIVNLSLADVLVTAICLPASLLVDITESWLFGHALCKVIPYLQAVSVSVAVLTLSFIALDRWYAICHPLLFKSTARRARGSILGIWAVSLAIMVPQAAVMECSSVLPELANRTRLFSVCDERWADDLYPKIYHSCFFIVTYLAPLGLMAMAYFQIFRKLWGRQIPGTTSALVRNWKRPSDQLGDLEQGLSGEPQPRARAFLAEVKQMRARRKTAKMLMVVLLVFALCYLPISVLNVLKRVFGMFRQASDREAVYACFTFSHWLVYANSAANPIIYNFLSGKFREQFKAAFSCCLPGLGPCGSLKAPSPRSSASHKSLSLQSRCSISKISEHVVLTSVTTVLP", "experiment": "antagonists of human orexin 1 receptor (OX1R) (AID 485270);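 note: 0% = agonist challenge alone and 100% = reference antagonist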", "conditions": "OX1R-expressing cells, FRET antagonist read-out; at 6.6 µM; hits give high values"}
{"smiles": "COC(=O)Cn1c(O)c(N=NC(=O)OC)c2ccccc21", "inhibition": "41.9%"}
{"smiles": "COc1ccc(OC)c(NC(=O)COC(=O)Cc2ccsc2)c1", "inhibition": "5.5%"}
{"smiles": "Cc1ccc(NC(=O)CSc2nn3c(=O)c(C)nnc3s2)cc1Cl", "inhibition": "53.8% (active)"}
{"smiles": "CCOC(=O)CSC1=N/C(=C/c2ccc(-n3cncn3)cc2)C(=O)N1C(C)=O", "inhibition": "64.5% (active)"}
{"smiles": "C=CCC[C@@H](Cc1ccc(F)cc1)C(=O)OC[C@@H](C)NC(=O)[C@H](CC=C)CC(=O)N(CCO)Cc1ccccc1", "inhibition": "7.32%"}
{"smiles": "CCCC(=O)Nc1ccc2c(c1)nc(CCNC(=O)c1ccco1)n2C", "inhibition": "7.62%"}
{"smiles": "CCN1/C(=C\\c2ccc3ccccc3[n+]2CC)Sc2cc(C)ccc21", "inhibition": "69.9% (active)"}
{"smiles": "O=C(OCC(=O)N1CCCCCC1)c1ccc(Cl)nc1", "inhibition": "9.15%"}
{"smiles": "O=C(COC(=O)c1cccnc1Cl)NC(=O)NC1CCCCC1", "inhibition": "0.57%"}
{"smiles": "CC(=O)Nc1ccc(NC(=O)COC(=O)C2CCC(C(C)(C)C)CC2)cc1", "note": "(stereo not given)", "inhibition": "7.49%"}
{"smiles": "COCC(C)n1c(SCc2ccc(C(=O)OC)o2)nc2ccccc2c1=O", "note": "(stereo not given)", "inhibition": "29.3%"}
{"smiles": "O=C(N/N=C/c1ccc([N+](=O)[O-])cc1)C(=O)N1CCCC1", "inhibition": "45.8% (active)"}
{"smiles": "COc1ccc(S(=O)(=O)N2CCN(CC(=O)N3CCOCC3)CC2)cc1OC", "inhibition": "7.86%"}
{"smiles": "COc1cccc(/C=C/c2ccc3ccccc3n2)c1OC(C)=O", "inhibition": "92% (active)"}
{"smiles": "COc1ccc(C(=O)NCC(=O)N/N=C/c2ccc([N+](=O)[O-])s2)cc1OC", "inhibition": "44%"}
{"smiles": "COc1ccc(N2CCN(C(CNS(=O)(=O)c3ccc(C)cc3)c3ccccc3)CC2)cc1", "note": "(stereo not given)", "inhibition": "6.01%"}
{"smiles": "COc1ccc(NC(=O)C2CCCN(S(=O)(=O)c3cccc4cccnc34)C2)cc1OC", "note": "(stereo not given)", "inhibition": "22.1%"}
{"smiles": "COc1cccc(CNS(=O)(=O)c2ccc3c(c2)CC(C)N3C(C)=O)c1", "note": "(stereo not given)", "inhibition": "19.3%"}
{"smiles": "C[C@H]1CN([C@@H](C)CO)C(=O)Cc2cc(NC(=O)Cc3ccccc3)ccc2O[C@H]1CN(C)S(=O)(=O)c1cccs1", "inhibition": "8.68%"}
{"smiles": "Cc1ccccc1-n1nnc2c(=O)oc3ccccc3c21", "inhibition": "51.9% (active)"}
{"smiles": "CCOC(=O)c1cccc(NC(=O)CN(c2ccc(C)cc2)S(=O)(=O)c2c(C)noc2C)c1", "inhibition": "68.3%"}
{"smiles": "CCN(C[C@H]1N[C@@](Cc2ccccc2)(C(=O)OC)[C@H]2C(=O)N(Cc3ccccc3)C(=O)[C@@H]12)C(=O)c1ccc(C)cc1", "inhibition": "1.44%"}
{"smiles": "CC(C)(C)OC(=O)C[C@@H]1C/C=C\\C[C@@H](CC(=O)N[C@H](CO)Cc2ccccc2)C(=O)NC[C@@H](c2ccccc2)OC1=O", "inhibition": "8.95%"}
{"smiles": "Cc1cccc(NC(=O)C2CCCN2S(=O)(=O)c2ccc(F)cc2)c1C", "note": "(stereo not given)", "inhibition": "50% (active)"}
{"smiles": "Cc1cc(-c2ccc(C)c(S(=O)(=O)Nc3ccc(S(N)(=O)=O)cc3)c2)on1", "inhibition": "14.9%"}
{"smiles": "Cc1ccc(C(=O)c2c(NC(=O)c3ccccc3)sc(C)c2C)cc1", "inhibition": "21.9%"}
{"smiles": "N#C/C(=C\\c1ccc(-c2cccc([N+](=O)[O-])c2)o1)C(=O)NCCN1CCOCC1", "inhibition": "43.6%"}
{"smiles": "COc1cccc(/C=C2\\C=C(c3ccc(C)cc3)OC2=O)c1OC(C)=O", "inhibition": "-6.31%"}
{"smiles": "CN(C(=O)COC(=O)Cc1ccccc1[N+](=O)[O-])C1CCS(=O)(=O)C1", "note": "(stereo not given)", "inhibition": "3.39%"}
{"smiles": "O=C(COC(=O)/C=C/c1ccc(Br)o1)Nc1cccc(S(=O)(=O)N2CCOCC2)c1", "inhibition": "4.21%"}
{"smiles": "Cc1ccc(NC(=O)CSc2nnc(CNC(=O)c3ccccc3F)o2)cc1Cl", "inhibition": "13.1%"}
{"smiles": "O=C1N[C@H](Cc2c[nH]c3ccccc23)COC(=O)[C@H](Cc2ccc(F)cc2)C/C=C\\C[C@H]1CC(=O)N(CCO)Cc1ccccc1", "inhibition": "-2.83%"}
{"smiles": "O=C1c2ccccc2C(=O)c2c1cccc2N1CCN(C/C=C/c2ccccc2)CC1", "inhibition": "20.4%"}
{"smiles": "Cc1onc(NC(=O)c2ccc([N+](=O)[O-])o2)c1Br", "inhibition": "33.4%"}
{"smiles": "COc1ccc(-c2sc3ccccc3c2-c2ccc(OCCN3CCOCC3)cc2)cc1", "inhibition": "-1.97%"}
{"smiles": "CCSc1nsc(NC(=O)Nc2cccc(C(C)=O)c2)n1", "inhibition": "84.2% (active)"}
{"smiles": "O=C(CSc1nnc(-c2ccncc2)o1)Nc1cccc(Cl)c1", "inhibition": "4.25%"}
{"smiles": "O=C(NCc1ccco1)C1CCCN(S(=O)(=O)c2cccc3nonc23)C1", "note": "(stereo not given)", "inhibition": "95.8% (active)"}
{"smiles": "Cc1ccc(-c2noc(CSc3nnc(-c4ccncc4)n3-c3ccc(F)cc3)n2)cc1", "inhibition": "13.8%"}
{"smiles": "Cn1cnnc1Sc1ccc(S(C)(=O)=O)cc1[N+](=O)[O-]", "inhibition": "95.8% (active)"}
{"smiles": "O=C(NCc1ccc2c(c1)OCO2)c1c(-c2ccsc2)sc2ccccc12", "inhibition": "35.8%"}
{"smiles": "COc1ccc(OC)c2sc(NC(=O)C3COc4ccccc4O3)nc12", "note": "(stereo not given)", "inhibition": "14.5%"}
{"smiles": "COC(=O)c1ccc(/C=C/c2c(-c3ccc(OC)cc3)sc3ccccc23)cc1", "inhibition": "5.48%"}
{"smiles": "CC1CCCCN1CCCNC(=O)Cn1ncc2c([nH]c3ccccc32)c1=O", "note": "(stereo not given)", "inhibition": "4.31%"}
{"smiles": "CCN(C[C@H]1N[C@@](CC)(C(=O)OC)[C@H]2C(=O)N(Cc3ccccc3)C(=O)[C@@H]12)S(=O)(=O)c1ccccc1", "inhibition": "6.85%"}
{"smiles": "O=C(OCc1ccc([N+](=O)[O-])cc1)c1ccccn1", "inhibition": "5.7%"}
{"smiles": "O=c1[nH]c(-c2cccs2)nc2ccccc12", "inhibition": "42.7%"}
{"smiles": "Cc1cc(N2CCCC2)ccc1NC(=O)COc1ccc(Cl)cc1", "inhibition": "8.39%"}
{"smiles": "O=C1NC(Cc2ccc(O)cc2)c2nc3ccc(Cl)cc3c(=O)n2-c2ccccc21", "note": "(stereo not given)", "inhibition": "6.78%"}
{"smiles": "O=C(NCc1ccccc1)c1onc(CSc2nc3ccccc3[nH]2)c1C(=O)NCc1ccccc1", "inhibition": "71.2% (active)"}
{"smiles": "CC(C)(C)OC(=O)CNC(=O)c1[nH]cnc1C(=O)N[C@@H](CCCCN)C(=O)OC(C)(C)C", "inhibition": "10.9%"}
{"smiles": "Cc1cc(C(=O)O)ccc1[N+](=O)[O-]", "inhibition": "1.62%"}
{"smiles": "O=[N+]([O-])c1ncc(Br)cc1Nc1ccccc1", "inhibition": "54.1% (active)"}
{"smiles": "Cc1ccc2c(c1)C(c1ccccc1)N(C(=O)c1ccc(S(=O)(=O)N3CCOCC3)cc1)CC(=O)N2", "note": "(stereo not given)", "inhibition": "7.06%"}
{"smiles": "O=S(=O)(NCC1CN(S(=O)(=O)c2ccc3c(c2)OCCO3)C1)c1c(F)cccc1F", "inhibition": "3.02%"}
{"smiles": "O=C(c1ccco1)N1CCN(C(=O)C2c3ccccc3Oc3ccccc32)CC1", "inhibition": "-0.85%"}
{"smiles": "O=C(NCCC(=O)N1O[C@@H]2C=C[C@H]1C2)OCC1c2ccccc2-c2ccccc21", "inhibition": "7.51%"}
{"smiles": "O=C(CC(n1cncn1)C(Cl)(Cl)Cl)c1ccc([N+](=O)[O-])cc1", "note": "(stereo not given)", "inhibition": "24.6%"}
{"smiles": "Cc1c(Br)ccc(NC(=O)COc2ccccc2C(N)=O)c1C", "inhibition": "1.89%"}
{"smiles": "COc1ccccc1/C=N/Nc1nc(C)c(C(C)=O)s1", "inhibition": "13.4%"}
{"smiles": "COCC(=O)N=Nc1c(O)[nH]c2ccccc12", "inhibition": "68.8% (active)"}
{"smiles": "CCCCN(CC)C(=O)C1CCCN(S(=O)(=O)c2cccc3nsnc23)C1", "note": "(stereo not given)", "inhibition": "39.7% (active)"}
{"smiles": "Cn1nnc2cc(C(=O)NCCC3=CCCCC3)ccc21", "inhibition": "20.7%"}
{"smiles": "CCOc1ccccc1Nc1nnc(SCC(=O)NCC2CCCO2)s1", "note": "(stereo not given)", "inhibition": "6.79%"}
{"smiles": "Cc1ccc(NC(=O)C2CCC(C(C)(C)C)CC2)cc1S(=O)(=O)N1CCOCC1", "note": "(stereo not given)", "inhibition": "13.3%"}
{"smiles": "O=C(CN1C(=O)NC2(CCCC2)C1=O)Nc1cc(C(F)(F)F)ccc1N1CCOCC1", "inhibition": "6.5%"}
{"smiles": "O=C(Cn1cnc2c(OCc3ccccc3)ncnc21)NCCCn1ccnc1", "inhibition": "-0.28%"}
{"smiles": "COc1cc(NC(=O)Nc2ccc(C)cc2)cc([N+](=O)[O-])c1", "inhibition": "45.8% (active)"}
{"smiles": "CSCCC(NC(=O)c1cc([N+](=O)[O-])cc([N+](=O)[O-])c1)c1nc2ccccc2[nH]1", "note": "(stereo not given)", "inhibition": "82% (active)"}
{"smiles": "CC(NC(=O)c1cccc2ccccc12)c1ccc2c(c1)CCCC2", "note": "(stereo not given)", "inhibition": "79% (active)"}
{"smiles": "O=C1c2cccc3cccc(c23)C(=O)N1CCCCCc1n[nH]c(=S)o1", "inhibition": "47.3%"}
{"smiles": "COc1ccc(S(=O)(=O)N(C)C[C@H]2Oc3c(NC(=O)Nc4ccc5c(c4)OCO5)cccc3C(=O)N([C@H](C)CO)C[C@@H]2C)cc1", "inhibition": "6.37%"}
{"smiles": "O=C(COC(=O)c1cc(S(=O)(=O)N2CCOCC2)ccc1F)NC1CC1", "inhibition": "8.42%"}
{"smiles": "Cc1ccc(C2(C)NC(=O)N(CC(=O)N3CC(=O)Nc4ccccc43)C2=O)cc1", "note": "(stereo not given)", "inhibition": "2.94%"}
{"smiles": "CN1OC(COC(=O)c2ccc(Cl)cc2)CC1c1ccccc1", "note": "(stereo not given)", "inhibition": "-0.66%"}
{"smiles": "CCOc1ccccc1OCC(=O)Nc1ccccc1C(=O)NC1CC1", "inhibition": "9.29%"}
{"smiles": "COc1ccc(C(=O)OCC(=O)Nc2ccc3[nH]c(=O)[nH]c3c2)c(OC)c1OC", "inhibition": "18%"}
{"smiles": "COc1ccc(C(=O)NCC(=O)N/N=C/c2ccc([N+](=O)[O-])o2)cc1OC", "inhibition": "40%"}
{"smiles": "O=C(c1ccc(S(=O)(=O)NCc2ccco2)cc1)N1CCN(c2ccccc2)CC1", "inhibition": "11.5%"}
{"smiles": "O=C1CCC/C=C/C[C@@H](CC(=O)N(CCO)Cc2ccccc2)C(=O)NC[C@H](c2ccccc2)O1", "inhibition": "2.58%"}
{"smiles": "C=CCC[C@@H](Cc1ccc(F)cc1)C(=O)O[C@H](CNC(=O)[C@H](CC=C)CC(=O)N(CCO)Cc1ccccc1)c1ccccc1", "inhibition": "13.9%"}
{"smiles": "CCOC(=O)CSc1ccccn1", "inhibition": "2.08%"}
{"smiles": "COc1ccccc1-c1nnc(-c2ccc(F)cc2)o1", "inhibition": "4.73%"}
{"smiles": "Cc1nn(-c2ccc([N+](=O)[O-])cc2)c(N)c1-c1ccccc1", "inhibition": "62.8% (active)"}
{"smiles": "Cc1ccc(-c2noc(CSc3nnc(-c4ccccc4)n3C)n2)cc1", "inhibition": "14.3%"}
